Data reported in PubChem BioAssay AID938 (National Center for Advancing Translational Sciences (NCATS), 2007).
In all, about 73,000 compounds went through this assay and about 1,800 (2.5%) were called active. Where a call stands in place of a potency, no number is given. Inconclusive results (about 13%) are left out. The full list was thinned out, with actives kept by preference. A number with no mark means an inactive call. Calls follow the shape of the dose curve; as a rule, active = well fitted activation curve with a large enough effect; inconclusive = small, poorly fitted or top-dose-only effect; inactive = no such curve, though single readings can be large or run the other way.

experiment: qHTS Assay for Agonists of the Thyroid Stimulating Hormone Receptor: Activators of Intracellular cAMP Concentrations in Parental HEK 293; details: parental HEK293 CNG cAMP sensor, membrane potential fluorescence; series mostly up to 57.1 µM; also: nearly all actives have a fitted effect of over 55% in size
How it was run: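 Parental HEK 293 cells stably expressing a modified CNG channel (no TSHR) report cAMP rise as membrane depolarization. Membrane potential dye with 100 uM RO 20-1724 was loaded for 60 min at room temperature, then compound added for 30 min; fluorescence read at 590 nm.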
Potency is read from the fitted curve at half-maximal effect.

SMILES	Potency	activation
COC(=O)[C@@]1(Cc2ccc(F)cc2)[C@H]2c3cc(C(=O)N(C)C)n(CCc4c[nH]c5ccc(OC)cc45)c3C[C@H]2CN1C(=O)c1ccccc1	inactive	
CCOc1ccccc1C(=O)NCc1ccco1	inactive	
COC(=O)c1ccc(NC(=O)c2ccco2)cc1	inactive	
COc1ccc2c(c1)C(C)=CC(C)(C)N2C(=O)CNCc1ccc2c(c1)OCO2	25.1 µM (active)	
O=C(O)c1ccc(Cl)c(S(=O)(=O)Nc2ccccc2Cl)c1	inactive	
Cc1noc(C)c1-c1nc(Nc2ccccc2)c2ccccc2n1	inactive	
COc1ccc(NC(=O)N2CC3(CCN(C(=O)c4cccn4C)CC3)C2)cc1	inactive	
Cn1c(=O)n2n(c1=O)[C@H]1[C@H](O)[C@H]3O[C@H]3C(=O)[C@H]1CC2		0.42% [at 11.4 µM]
CC(=O)N1[C@H](C)C=C[C@]1(Cc1ccccc1)C(=O)NCc1ccccn1	inactive	
COc1ccc(-c2nc3cnc(N(C)C)nc3n(Cc3cccs3)c2=O)cc1	inactive	
O=C(CC1(O)C(=O)N(CN2CCOCC2)c2ccccc21)c1ccccc1 (stereo not drawn)	inactive	
CCc1nc(Nc2ccc3nccnc3c2)c2oc3ccccc3c2n1	inactive	
COc1ccccc1Oc1ccc(S(=O)(=O)Nc2cccnc2)cc1	inactive	
COc1cccc(C(=O)Nc2c3c(nn2-c2cccc(C)c2C)CS(=O)(=O)C3)c1OC	inactive	
CC1CCN(C(=O)Cn2cc(C(=O)c3ccco3)c3ccccc32)CC1	20 µM (active)	
S=c1c2[nH]cnc2ncn1CCSc1ncnc2nc[nH]c12		-1.69% [at 11.4 µM]
CC1CCCN(Cc2nc3c(c(=O)n(C)c(=O)n3C)n2CC(=O)c2ccccc2)C1 (stereo not drawn)	inactive	
CCCC[C@@H]1C[C@H]1C(NC(=O)c1ccco1)c1ccc(C(=O)OC)cc1 (stereo partly drawn)	25.1 µM (active)	
COC(=O)[C@@]1(Cc2ccc(F)cc2)[C@H]2c3cc(C(=O)N4CCCC4)n(Cc4ccc(OC(F)(F)F)cc4)c3C[C@H]2CN1C(=O)c1ccccc1	1.58 µM (active)	
COC(=O)c1ccc(C2C3=C(Nc4nnnn42)c2ccccc2OC3)cc1 (stereo not drawn)	12.6 µM (active)	
CC(=O)OCC1OC(C#Cc2ccccc2Cl)C=CC1OC(C)=O (stereo not drawn)		-0.512% [at 11.4 µM]
NCCCNCCCCN(CCCN)/[N+]([O-])=N/O	inactive	
COc1ccc(-c2nnc(SCC(=O)c3ccco3)n2-c2ccccc2)cc1	inactive	
Cn1nnc(NC(=O)CSc2ncn[nH]2)n1	inactive	
Cc1cccc2cc(CN(Cc3cccs3)C(c3nnnn3C3CCCC3)C(C)C)c(=O)[nH]c12 (stereo not drawn)	inactive	
CC(C)c1ccc2c([Si](C)(C)C)c3c(nc2c1)-c1cccc(=O)n1C3	inactive	
CCCn1c(C(O)c2cc(OC)ccc2OC)nc2ccccc21 (stereo not drawn)	inactive	
Cc1ccc(N(CC(O)CN2CCCC2)S(=O)(=O)c2ccccc2)cc1 (stereo not drawn)		9.44% [at 11.4 µM]
